{"source": "PubChem BioAssay (NCI)", "note": "The panel holds about 83,000 compounds, 20% with a hit somewhere; the sample as a whole holds those more often.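 For each line, cells grew in 96-well plates with the test compound present at a single concentration for 48 hours.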 A number with no mark means an inactive call. Activity calls are given as the source filed them. The calls were made as follows: active = growth percent below 10; inactive = the rest."}
{"system": "OVCAR-5 ovarian", "assay": "NCI-60 one-dose screen, 48 h (100 = growth as untreated, 0 = no growth, -100 = all killed)", "conditions": "10 µM unless noted"}
{"molecule": "O=C(Nn1c(NCC(=O)N2c3ccccc3Sc3ccccc32)nnc1-c1ccc(O)cc1)c1ccccc1", "growth": "90.4%"}
{"molecule": "N#C/C(=C\\c1cccc2cnccc12)n1nnc2cccc(F)c21", "growth": "31.8%"}
{"molecule": "O=C(S)CNC(=O)c1ccccc1", "growth": "93.1%"}
{"molecule": "CN(C)c1ccc2nc3ccc(=[N+](C)C)c([N+](=O)[O-])c-3sc2c1", "growth": "-7.81% (active)"}
{"molecule": "O=C1c2ccccc2NC(n2sc3ccccc3c2=O)N1c1ccccc1", "note": "(stereo not drawn)", "growth": "110%"}
{"molecule": "Cc1nc2ccccc2c(/C=C/c2ccccc2)c1C(=O)/C=C/c1ccc(C(F)(F)F)cc1", "growth": "-34.6% (active)"}
{"molecule": "CCOC(=O)c1nc(Nc2ccc(C(C)=O)cc2)sc1C", "growth": "99.5%"}
{"molecule": "Oc1ccc(Cl)cc1Cc1cc(Cl)cc(Cl)c1O", "growth": "92.3%"}
{"molecule": "COc1nc2ccc(C)cc2cc1-c1nc2c(cnn2-c2ccc(Br)cc2)c(=O)[nH]1", "growth": "73.2%"}
{"molecule": "CC(=O)OC[C@H]1OC(Sc2sc(C(=O)c3ccc(Cl)cc3)c(N)c2-c2nc3ccccc3s2)[C@H](OC(C)=O)[C@@H](OC(C)=O)[C@@H]1OC(C)=O", "note": "(stereo partly drawn)", "growth": "87.3%"}
{"molecule": "O=C1NC(=O)C(Cn2cnc3ccccc32)N1", "note": "(stereo not drawn)", "growth": "110%"}
{"molecule": "COc1cc(/C=C/C(=O)/C=C/c2cc(OC)c3c(c2OC)OCO3)c(OC)c2c1OCO2", "growth": "81.8%"}
{"molecule": "COc1c(B(O)O)cc(C)cc1-c1nc2ccc3[nH]ncc3c2c2c1CCCC2", "growth": "89.3%"}
{"molecule": "CCCCCCN(CCCCCC)c1ccc(/C=C2/SC(=O)NC2=O)c(C)c1", "growth": "109%"}
{"molecule": "COC(=O)c1ccc2[nH]c(O)c(C(=Nc3ccc(N(C)C(=O)CN4CCN(C)CC4)cc3)c3ccccc3)c2c1", "growth": "57.2%"}
{"molecule": "CCOC(=O)CC1C(COC(=O)NC)OC(n2cnc3c(NC(=O)Nc4ccccc4)ncnc32)C1O[Si](C)(C)C(C)(C)C", "note": "(stereo not drawn)", "growth": "94.2%"}
{"molecule": "CN1C(=O)N(C)C2Nn3c(s/c(=C\\c4ccccc4)c3=O)=NC21", "note": "(stereo not drawn)", "growth": "100%"}
{"molecule": "COc1cc(C(=O)c2cc(C)c3[nH]c4ccc(C)cc4c3c2C)cc(OC)c1OC", "growth": "41.7%"}
{"molecule": "CC(=O)N1CCN(c2ccc(OCC3CO[C@](Cn4ccnc4)(c4ccc(Cl)cc4Cl)O3)cc2)CC1", "note": "(stereo partly drawn)", "growth": "91.3%"}
{"molecule": "CN1CCN(Cc2ccc(NC(=O)c3cncc(C#Cc4cnccc4C#N)c3)cc2C(F)(F)F)CC1", "growth": "60.5%"}
{"molecule": "CCOC(=O)/C(C#N)=C\\Nc1ccc2ncnc(Nc3ccc(Cl)cc3Cl)c2c1", "growth": "82.2%"}
{"molecule": "Cn1cc(C(=O)c2nc(-c3cn(C)c4ccc(F)cc34)no2)c2cc(F)ccc21", "growth": "85.9%"}
{"molecule": "c1cc(-c2nnc(SSc3ncnc4nc[nH]c34)o2)ccn1", "growth": "39.7%"}
{"molecule": "CN(C)CC#Cc1ccc2ncc(C#N)c(Nc3ccc(F)c(Cl)c3)c2c1", "growth": "54.8%"}
{"molecule": "C#Cc1cccc(NC(=O)Nc2ccccc2NC(=O)CCl)c1", "growth": "-26% [8.25 µM] (active)"}
{"molecule": "COc1ccc2c(c1OC)C(=O)O[C@H]2[C@H]1c2c(cc3c(c2OC)OCO3)CCN1C", "growth": "96.2%"}
{"molecule": "Cc1ccc2c(-c3cc(-c4ccccc4)nc(N)c3C#N)cc(=O)oc2c1", "growth": "96.9%"}
{"molecule": "C[C@]12CC[C@@H]3c4cc(OC(F)F)c(OS(N)(=O)=O)cc4CC[C@H]3[C@@H]1CC[C@@H]2O", "growth": "49.3%"}
{"molecule": "CC(=O)Oc1ccccc1C(=O)N=C1[Se]CCCN1C(=O)c1ccccc1OC(C)=O", "growth": "90.8%"}
{"molecule": "N#Cc1c(-c2ccc(Cl)cc2)nc2c(c(-c3ccccc3)nn2-c2ccccc2)c1-c1ccc(O)cc1", "growth": "84%"}
{"molecule": "CC(=O)c1ccc(Nc2nc(C(C)=O)c(C)s2)cc1", "growth": "108%"}
{"molecule": "O=C(CCCCCCSc1nc(-c2ccccc2)cc(-c2ccccc2)n1)NO", "growth": "38.9%"}
{"molecule": "Cc1cc(Cl)ccc1NS(=O)(=O)c1ccc(-c2cnc(C3CC3)o2)cc1", "growth": "27.8%"}
{"molecule": "Brc1ccc2[nH]cc(-c3nc(-c4c[nH]c5ccncc45)cs3)c2c1", "growth": "38.9%"}
{"molecule": "COc1cc(C(=O)/C=C/c2c(Cl)nc3sccn23)cc(OC)c1OC", "growth": "92.6%"}
{"molecule": "N/C(=N\\c1nc2ccccc2s1)NC(=O)Nc1cccc2ccccc12", "growth": "41.1%"}
{"molecule": "NC1CCN(c2nc(Nc3cccc(C(F)(F)F)c3)c3c(=O)[nH]ccc3n2)CC1", "growth": "14.9%"}
{"molecule": "COc1ccc(/C=N/Nc2cc(=O)[nH]c3ccc(Cl)cc23)cc1", "growth": "95.1%"}
